The subject of the experiment is A549. The experiment is described as follows: relative viability (normalised to negative control = 1, bortezomib = 0) (fraction); higher = less cytotoxic. The conditions noted are these: inflammatory serum-free RHB-A with cytokines + LPS, 5 d + 24 h CellTiter-Blue. Here is the method: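 A549 KRAS-mutant NSCLC cells, pre-treated 5 µM GSK126 or vehicle (DMSO), were seeded at 250 cells/well in 384-well plates in serum-free RHB-A medium with inflammatory cytokines/LPS and treated with Selleck kinase inhibitor and NCI oncology compounds at 30 or 300 nM in triplicate, refreshed at 48 h. Viability was read by CellTiter-Blue after 5 d plus 24 h and normalised per plate with cellHTS2 (mean of bortezomib positive control = 0, mean of negative control = 1).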

Where [1] appears, read: compound 30 nM, GSK126 pretreatment: 5 uM GSK126.
Setting [2] is: compound 30 nM, GSK126 pretreatment: none (vehicle).
The mark [3] stands for this setting: compound 300 nM, GSK126 pretreatment: 5 uM GSK126.
Where [4] appears, read: compound 300 nM, GSK126 pretreatment: none (vehicle).

Consider ten compounds from the supplement of paper PMC6279402.

Structures can show the parent of a compound that is named as a salt. ± gives the standard deviation of the averaged measurements.

Turning to `CCN1CCN(C(=O)Cc2ccc(Nc3ncc(F)c(Nc4ccc(C(=O)Nc5ccccc5Cl)cc4)n3)cc2)CC1` [Aurora A Inhibitor I], the relative viability was 0.988 ± 0.045 under setting [1], 1.02 ± 0.032 under setting [2], 0.808 ± 0.14 under setting [3] and 0.671 ± 0.027 under setting [4].

In the case of `Cc1ccccc1-n1c(Cn2ncc3c(N)ncnc32)nc2cccc(C)c2c1=O`, the relative viability was determined as 0.756 ± 0.055 under setting [1], 0.787 ± 0.046 under setting [2], 0.689 ± 0.12 under setting [3] and 0.857 ± 0.13 under setting [4].

For `O=C(O)CCCc1ccc(N(CCCl)CCCl)cc1` [Chlorambucil], the relative viability runs as follows: under setting [1], 0.933 ± 0.1; under setting [2], 0.844 ± 0.11; under setting [3], 0.836 ± 0.13; under setting [4], 0.845 ± 0.12.

As to `O=P1(N(CCCl)CCCl)NCCCO1` (stereo not given) [Cyclophosphamide monohydrate; Cyclophosphamide], the relative viability was determined as 0.799 ± 0.035 under setting [1], 0.813 ± 0.086 under setting [2], 0.877 ± 0.031 under setting [3] and 0.941 ± 0.1 under setting [4].

Take `NCCCNCCSP(=O)(O)O` [Amifostine]: the relative viability runs as follows: under setting [1], 0.96 ± 0.16; under setting [2], 0.908 ± 0.078; under setting [3], 0.964 ± 0.12; under setting [4], 0.96 ± 0.078.

Turning to `C=C1C[C@@H]2[C@H](CC[C@]3(C)C(=O)CC[C@@H]23)[C@@]2(C)C=CC(=O)C=C12` [Exemestane], the relative viability came out at 0.797 ± 0.073 under setting [1], 0.82 ± 0.079 under setting [2], 0.839 ± 0.17 under setting [3] and 0.971 ± 0.086 under setting [4].

As to `Cn1c(CCCC(=O)O)nc2cc(N(CCCl)CCCl)ccc21` [bendamustine hydrochloride], the relative viability runs as follows: under setting [1], 0.713 ± 0.012; under setting [2], 0.729 ± 0.045; under setting [3], 0.784 ± 0.012; under setting [4], 0.865 ± 0.056.

Turning to `C1CN1c1nc(N2CC2)nc(N2CC2)n1` [Triethylenemelamine], the relative viability amounted to 0.834 ± 0.081 under setting [1], 0.834 ± 0.059 under setting [2], 0.828 ± 0.012 under setting [3] and 0.918 ± 0.042 under setting [4].

As to `Cc1ccccc1-n1c(Cn2cnc3c(N)ncnc32)nc2cccc(C)c2c1=O`, the relative viability reads like this: under setting [1], 0.828 ± 0.076; under setting [2], 0.784 ± 0.083; under setting [3], 0.79 ± 0.088; under setting [4], 0.875 ± 0.056.

As for `N[C@@H](Cc1ccc(N(CCCl)CCCl)cc1)C(=O)O` [Melphalan], the relative viability by setting is: under setting [1], 0.835 ± 0.054; under setting [2], 0.819 ± 0.11; under setting [3], 0.874 ± 0.13; under setting [4], 0.876 ± 0.068.
